# Shown are actives, neighbours in structure and some others; about 3.3% of the full set was active somewhere.
# SUMO HTRF inh = blocks human SUMOylation mediated by UBC9; 290,000 tested, 0.36% active; AID 2006; HTRF SUMOylation assay, SAE1/SAE2 + UBC9, in vitro; inhibition, % at 35 µM; in the data active means inhibition above about 50%, passing the limit was not always enough
# Target sequence (P63279 whole entry, looked up): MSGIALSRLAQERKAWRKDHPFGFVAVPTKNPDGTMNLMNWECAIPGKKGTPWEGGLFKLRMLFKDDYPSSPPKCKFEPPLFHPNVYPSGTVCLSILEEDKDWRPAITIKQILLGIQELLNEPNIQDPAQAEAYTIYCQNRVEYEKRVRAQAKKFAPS
# GRIN3A LBD mod = modulates the human NR3A ligand-binding domain; NR3A LBD differential scanning fluorimetry, Tm shift; 0% = protein alone, 100% = glycine-bound protein; Tm shift relative to glycine control, % at 25 µM; 340,000 tested, 2.5% active; AID 1259313;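 active means melting temperature shift of at least 10% of the positive control shift, at one fixed dose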
# UBC13 polyUb = human UBC13 polyubiquitination inhibition | P61088 | UBC13 polyubiquitin chain formation, TR-FRET | inhibition, % at 20 µM | 330,000 tested, 0.47% active | AID 485273; in the data active means inhibition above about 45%, passing the limit was not always enough
# Target sequence (P61088 whole entry, looked up): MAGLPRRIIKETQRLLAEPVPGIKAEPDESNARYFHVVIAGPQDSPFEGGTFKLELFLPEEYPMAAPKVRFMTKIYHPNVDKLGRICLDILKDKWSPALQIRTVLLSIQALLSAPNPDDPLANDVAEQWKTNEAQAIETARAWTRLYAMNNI
# sPLA2-III inh = Inhibits HGIII-sPLA2 liposome hydrolysis, primary screen; QFRET BODIPY PC-A2 liposome hydrolysis, fluorescence; inhibition, % at 12.2 µM; 370,000 tested, 0.56% active;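 active means inhibition above mean plus 3 SD of compounds lying within the high and low control bounds, cut at about 19% in these data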
# Casp3 counter = inhibits human caspase-3 in UBC13 counter-screen | shares compounds with UBC13 polyUb | Recombinant caspase-3, Caspase-Glo 3/7 luminescence, 60 min | inhibition, % at 20 µM | 1,400 tested, 4% active;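 active means mean inhibition across replicates above about 26%, limit read from the data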
# UBC13 conf = human UBC13 polyubiquitin inhibition, confirmed | shares compounds with UBC13 polyUb | UBC13 polyubiquitination, TR-FRET, biochemical | inhibition, % at 10 µM | 1,400 tested, 68% active | AID 488859; in the data active means inhibition above about 45%
# Numbers stand for hits; n = inactive; u = inconclusive; x = no result given.
SMILES,SUMO HTRF inh,GRIN3A LBD mod,UBC13 polyUb,sPLA2-III inh,Casp3 counter,UBC13 conf
CCC[C@H]1[C@@H](NC(=O)c2ccc(N(C)C)cc2)CC[C@@]23CCCN2C(=O)CCC[C@@H]13,x,x,x,n,x,x
CCO[C@H]1OC(C(=O)NCc2ccccc2)=C[C@@H](c2ccccc2)[C@@H]1CCCO,n,n,50,n,n,n
CSCC[C@H](NC(=O)Cc1c(C)c2cc3c4c(oc3cc2oc1=O)CCCC4)C(=O)O,n,n,n,n,x,x
CCOC(=O)c1c(C)n(-c2ccc(C)cc2)c2ccc(OCC(O)CNCC3CCCO3)cc12 (stereo not given),n,n,56,x,n,77
CCN(CC)CCOC(=O)c1ccc(N/C=C(/C#N)c2nc(-c3ccc(OC)c(OC)c3)cs2)cc1,x,n,117,n,n,138
CCN(CC)CCNC(=O)c1c(C)n(-c2ccccc2)c2cc(Br)c(OC)cc12,n,n,52,n,n,79
CC1(c2ccccc2)CC(=O)N(c2ccc(NC(=O)c3ccccn3)cc2Cl)C1=O (stereo not given),x,x,x,n,x,x
COc1ccc(-c2cc(C(=O)NCCCN3CCCC3=O)c3ccccc3n2)cc1,x,n,47,n,n,54
COc1ccc(-c2cc(C3CCN(c4cc(Cl)nc(N)n4)CC3)[nH]n2)cc1,n,n,46,n,n,46
O=[N+]([O-])c1cc(Cl)c2cccnc2c1O,n,n,n,n,x,x
CN1CCN(C2CCN(Cc3ccc(O)c4ncccc34)CC2)CC1,x,n,60,n,n,70
CCCC(C(=O)NC1CCCC1)N(CC1CCCO1)C(=O)c1snc(C(N)=O)c1N (stereo not given),n,n,n,n,x,x
Cc1cccc(OC(C)CCN2CCC(C(O)(c3ccccc3)c3ccccc3)CC2)c1 (stereo not given),x,x,x,n,x,x
COC(=O)C1=C(C)N(CC2CC2)C(=NCc2cccc(Cl)c2)N[C@H]1c1ccccc1,n,n,54,n,n,n
C[C@H]1[C@@H](OC(=O)NCc2ccc(Cl)cc2)CC[C@@]23CCCN2C(=O)CCC[C@@H]13,x,x,x,n,x,x
COCc1cc(=O)[nH]c(Nc2nc3ccc(C)cc3o2)n1,n,n,74,n,27,89
CCCS(=O)(=O)c1ncc(Cl)c(C(=O)Nc2ccc(S(=O)(=O)Nc3ncccn3)cc2)n1,n,n,53,n,n,50
COc1ccc(S(=O)(=O)Nc2ccc(C)cn2)cc1,n,n,46,n,n,n
CCC(C(=O)NC1CCCC1)N(C(=O)c1snc(C(N)=O)c1N)c1ccc(OC)cc1 (stereo not given),n,n,52,n,n,62
COc1ccc(S(=O)(=O)Nc2ccc(Cl)cn2)cc1,n,n,n,n,x,x
COc1ccc(-n2c(COc3ccc(Cl)cc3)nnc2SCc2nc3ccccc3[nH]2)cc1,x,x,x,n,x,x
COc1ccc(C(=O)Nn2c(SCC(=O)NCC3CCCO3)nc3ccccc3c2=O)cc1 (stereo not given),n,n,58,n,71,48
Cn1cc(/C=C/C(=O)c2ccccc2)c2ccccc21,n,n,n,n,x,x
COc1ccc(C[C@H]2CN3C(=NC[C@@H]3Cc3ccccc3)N2CCNC(=O)CCC2CCCCC2)cc1,n,n,78,n,n,69
Oc1ccccc1-c1nc(NCc2cccnc2)c2ccccc2n1,n,n,n,n,x,x
SMILES,SUMO HTRF inh,GRIN3A LBD mod,UBC13 polyUb,sPLA2-III inh,Casp3 counter,UBC13 conf
COc1ccc(C(=O)Nn2c(SCC(=O)NCc3ccccc3)nc3ccccc3c2=O)cc1,n,n,52,n,n,58
COc1cc(/C=N/NC(=O)c2sc(N)c(C#N)c2C)ccc1O,n,15,51,n,n,56
CCn1c(=O)cc(SCC(=O)NCCCN2CCN(c3ccccc3F)CC2)c2ccccc21,n,n,58,x,n,u
CSc1sc(-c2nnc(SCC(=O)Nc3ccccc3)n2C)c2c1C=CCC2,n,n,54,n,n,u
O=C(CCCCCN1C(=O)C2C3C=CC(C3)C2C1=O)N1CCN(c2ncccn2)CC1 (stereo not given),x,x,x,n,x,x
CCC(=O)N1CCc2cc(Br)c(S(=O)(=O)NCCCN(C)Cc3ccccc3)cc21,x,x,x,n,x,x
COC(=O)C1=C(C)N(Cc2ccccc2)C(=NCc2ccccc2)N[C@H]1c1cccc(F)c1,n,n,67,n,n,n
OC(CCN1CCCCC1)(c1ccccc1)C1CC2C=CC1C2 (stereo not given),x,x,x,n,x,x
CNC[C@H](Cc1ccccc1)NC[C@@H](Cc1cccc2ccccc12)NCCc1ccc(C)cc1,n,n,96,n,n,90

# Bioassay records as filed in PubChem.
